TDP1 inh: inhibitors of human tyrosyl-DNA phosphodiesterase TDP1 | recombinant TDP1, AlphaScreen DNA substrate cleavage | Potency, µM (top dose mostly 130 µM), actives largely listed as inhibitors | hit rate 0.28% among 350,000; note: nearly all actives have a fitted effect of over 40% in size
Target sequence (Q9NUW8 whole entry, looked up): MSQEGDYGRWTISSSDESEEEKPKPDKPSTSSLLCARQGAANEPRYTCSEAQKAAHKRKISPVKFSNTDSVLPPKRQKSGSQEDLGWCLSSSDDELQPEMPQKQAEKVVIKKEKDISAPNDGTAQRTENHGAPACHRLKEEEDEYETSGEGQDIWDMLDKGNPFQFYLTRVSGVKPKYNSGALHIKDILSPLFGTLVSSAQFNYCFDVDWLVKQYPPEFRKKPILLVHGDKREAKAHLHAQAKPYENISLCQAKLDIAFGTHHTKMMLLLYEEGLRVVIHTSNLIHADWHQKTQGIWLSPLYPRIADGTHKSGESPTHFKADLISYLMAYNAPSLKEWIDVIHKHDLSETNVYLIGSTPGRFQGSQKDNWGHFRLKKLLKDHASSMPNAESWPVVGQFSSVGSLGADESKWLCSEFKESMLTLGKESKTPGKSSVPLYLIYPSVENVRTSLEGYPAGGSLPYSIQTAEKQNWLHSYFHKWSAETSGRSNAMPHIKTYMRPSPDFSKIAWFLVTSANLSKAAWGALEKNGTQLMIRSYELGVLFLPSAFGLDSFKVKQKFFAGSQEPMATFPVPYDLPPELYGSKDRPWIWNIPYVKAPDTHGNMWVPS
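Recombinant E. coli-expressed Tdp1 (1 nM) preincubated with compound 15 min at RT, then 5'-biotin/3'-phosphotyrosine-FITC DNA substrate (15 nM) added for 5 min. AlphaScreen beads (10 ug/ml) added, 10 min RT; tyrosine-FITC cleavage read as signal loss.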
TDP1 cell noCPT: qHTS for Inhibitors of human tyrosyl-DNA phosphodiesterase 1 (TDP1): qHTS in cells in absence of CPT; Potency, µM (doses to about 46.2 µM), hits mostly inhibitors; AID 686978, 2013; DT40 Tdp1-/- hTDP1 cells, no CPT, ATP luminescence, 48 h; hit rate 15% among 420,000; note: nearly all actives have a fitted effect of over 55% in size
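Luminescent ATP content (CellTiter-Glo) served as the growth readout. Knockout chicken DT40 cells expressing human TDP1 were exposed to compounds without camptothecin for a minimum 48 hr at 37 °C.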
DT40 TDP1 CPT: growth inhibition of DT40 Tdp1-/-;hTDP1 cells with camptothecin (screen for TDP1 inhibitors); chicken DT40 Tdp1-/-;hTDP1 cells + 20 nM CPT, ATP luminescence, 48 h; Potency, µM (doses to about 46.2 µM), usual class: inhibitors; hit rate 12% among 420,000; note: nearly all actives have a fitted effect of over 55% in size
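Chicken DT40 Tdp1-/- cells complemented with human TDP1, 400 cells/well, exposed to compounds plus 20 nM camptothecin for at least 48 h at 37 C; viability read as ATP content by CellTiter-Glo luminescence.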
VP16 counter: Gal4-VP16 reporter inhibition counter-screen; Drosophila S2 Gal4-VP16 UAS-luciferase, luminescence, 20 h; Potency, µM (highest dose often 53.6 µM), most hits filed as inhibitors; hit rate 3.5% among 310,000; AID 2546;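 note: Gal4-VP16 expression switched on by copper sulfate through the metallothionein promoter; nearly all actives have a fitted effect of over 50% in size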
RORgamma inh: blocks mouse ROR gamma transcriptional activity; Drosophila S2 Gal4-RORgamma UAS-luciferase reporter, 20 h; P51450; hit rate 5.4% among 310,000; Potency, µM (series often up to 53.6 µM), hits mostly inhibitors; note: nearly all actives have a fitted effect of over 60% in size
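Read-out: Photinus luciferase luminescence; inhibitors lower reporter signal. Insect Schneider cells with Gal4-ROR gamma fusion under metallothionein promoter, UAS reporter; 700 uM final copper sulfate induction, 20 hr, ambient temperature.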
Each line names hits and unclear results; the compound was inactive in the other large screens. Sampled rows, rich in hits. Any-hit rate of the full collection: about 19%. Calls come from the whole dose curve; as a rule, active = well fitted curve in the direction sought with a large enough effect; inconclusive = small, poorly fitted or top-dose-only effect, or another doubt; inactive = no such curve, though single readings can be large; an effect the other way counts as inactive or inconclusive.

CCN(CC)CCCNC(=O)C1c2cc(OC)c(OC)cc2C(=O)N(C)C1c1cccnc1 (stereo not drawn)	none
CC(C)c1ccc(C(=O)N2CCCCC2c2cc(C(=O)Nc3ccncc3)no2)cc1 (stereo not drawn)	TDP1 cell noCPT 16µM, DT40 TDP1 CPT 16µM (no result: TDP1 inh, VP16 counter, RORgamma inh)
O=C(CCNc1ccc(Br)cc1)c1cccc([N+](=O)[O-])c1	TDP1 cell noCPT 18µM, DT40 TDP1 CPT 15µM, RORgamma inh inconclusive
Cc1cc(Cl)cc(Cl)c1OCCOc1cccc2cccnc12	TDP1 cell noCPT inconclusive, DT40 TDP1 CPT 23.1µM, VP16 counter inconclusive, RORgamma inh inconclusive
CC(C)(C)OC(=O)N1CCC(c2c(C(=O)O)cnn2-c2ccccc2Cl)CC1	none
N#Cc1ccc2c(=O)n(-c3ccccc3)sc2c1	TDP1 cell noCPT 2.6µM, DT40 TDP1 CPT 3.3µM (no result: TDP1 inh, VP16 counter, RORgamma inh)
CCCn1c(=N)n(CC(O)c2ccc(C)cc2)c2ccccc21 (stereo not drawn)	TDP1 cell noCPT 23.1µM, DT40 TDP1 CPT inconclusive
CCc1ccc(C2C(C(C)=O)=C(C(=O)OC)Nc3nnnn32)cc1 (stereo not drawn)	DT40 TDP1 CPT inconclusive
Cc1ccc(S(=O)(=O)c2cc3cc(C(=O)O)ccc3oc2=O)cc1	none (no result: VP16 counter, RORgamma inh)
Cc1ccc(C2=CC(=O)CC(C)(C)C2)cc1	none (no result: VP16 counter, RORgamma inh)
COc1ccc2[nH]c3c(N4CCN(Cc5ccc6c(c5)OCO6)CC4)ncnc3c2c1	TDP1 cell noCPT 23µM, DT40 TDP1 CPT 15µM, VP16 counter inconclusive
CCOc1cc(C#N)c(NC(=O)c2cccnc2)cc1OCC	TDP1 cell noCPT 1.8µM, DT40 TDP1 CPT 1.3µM
CCn1cc(C(=O)Nc2ncccc2O)c(=O)c2cc(F)c(N3CCN(C(=O)c4ccco4)CC3)cc21	TDP1 cell noCPT 8.2µM, DT40 TDP1 CPT 13µM
Cc1cc2c(cc1C)/C(=C\C(N)=O)NC(C)(C)C2	none
Cc1ccc2occ(CC(=O)Nc3nnc(C(C)C)s3)c2c1	none (no result: VP16 counter, RORgamma inh)
O=C(CCNc1ccccc1)c1cccc([N+](=O)[O-])c1	TDP1 cell noCPT 16µM, DT40 TDP1 CPT 18µM, VP16 counter inconclusive, RORgamma inh inconclusive
COc1ccc(N(C)S(=O)(=O)c2cccc(C(=O)NCC3CCCCC3)c2)cc1	TDP1 cell noCPT 13µM, DT40 TDP1 CPT 23.1µM
O=C(CN1C(=O)NC2(CCCC2)C1=O)OCc1ccc(Cl)c(Cl)c1	TDP1 cell noCPT 21µM, DT40 TDP1 CPT 16µM (no result: TDP1 inh, VP16 counter, RORgamma inh)
O=C(CSc1ccccc1)Nc1nccs1	none
CCCn1c(O)c(C=Nc2ccccc2)sc1=S	TDP1 cell noCPT inconclusive
CC(=O)NC1(NC(C)=O)CCN(C)C(c2ccccc2)C1C (stereo not drawn)	none
CCOc1ccc(N(C(C)C(=O)N/N=C(\C)c2cccc(NC(=O)c3ccccc3)c2)S(C)(=O)=O)cc1 (stereo not drawn)	TDP1 cell noCPT 18µM, DT40 TDP1 CPT 18µM, RORgamma inh inconclusive
CC(=O)n1cc(C(C[N+](=O)[O-])SCCN)c2ccccc21 (stereo not drawn)	TDP1 cell noCPT 5.2µM, DT40 TDP1 CPT 5.2µM, VP16 counter inconclusive, RORgamma inh 13µM
CC(C)(C)OC(=O)N1CCC(c2c(C(=O)NCCc3ccccc3)cnn2-c2ccc(F)cc2F)CC1	TDP1 cell noCPT 18.4µM, DT40 TDP1 CPT 20.6µM (no result: VP16 counter, RORgamma inh)
O=C(CCCSc1nc2ccccc2[nH]1)NC1CCCCC1	TDP1 cell noCPT 29.1µM, DT40 TDP1 CPT inconclusive
COc1ccc(NC(=O)c2cc(N3C(=O)C4C5CCC(C5)C4C3=O)ccc2Cl)c(OC)c1 (stereo not drawn)	DT40 TDP1 CPT inconclusive
CCOc1cc(C(=S)N2CCCCC2)ccc1OS(=O)(=O)c1ccc(Cl)cc1	TDP1 cell noCPT 23.1µM, DT40 TDP1 CPT 16.4µM, RORgamma inh 10µM
CN(Cc1ccccc1)CC1CCCN(CCc2ccccc2F)C1 (stereo not drawn)	TDP1 cell noCPT inconclusive, DT40 TDP1 CPT inconclusive
CCc1nnc(NC(=O)c2oc3cc(C)c(C)cc3c2C)s1	TDP1 cell noCPT inconclusive, DT40 TDP1 CPT inconclusive
O=C(c1ccc(CS(=O)Cc2ccc(Cl)cc2)o1)N1CCN(c2cccc(Cl)c2)CC1 (stereo not drawn)	DT40 TDP1 CPT inconclusive
COc1ccc2[nH]c(C)c(C(=O)CN3CCc4cc(OC)c(OC)cc4C3)c2c1	TDP1 cell noCPT 18.4µM, DT40 TDP1 CPT 16.4µM
COc1ccc(C(=O)O/N=C(\N)Cc2ccc(Cl)c(Cl)c2)cc1OC	TDP1 cell noCPT inconclusive, DT40 TDP1 CPT 16µM, VP16 counter 6.3µM, RORgamma inh inconclusive
CN(Cc1ccccc1N1CCCC1)C(=O)c1cc2ccccc2o1	TDP1 cell noCPT inconclusive, DT40 TDP1 CPT inconclusive (no result: VP16 counter, RORgamma inh)
O=C(CN1C(=O)c2cccc([N+](=O)[O-])c2C1=O)N1CCN(S(=O)(=O)c2ccccc2)CC1	none (no result: VP16 counter, RORgamma inh)
S=C(NCCCc1cnc[nH]1)NCCCN(CCc1ccccc1)c1ccc(Br)cn1	TDP1 cell noCPT 8.9µM, DT40 TDP1 CPT 10µM (no result: TDP1 inh, VP16 counter, RORgamma inh)
O=C(CNC(=O)c1ccc2c(c1)OCCO2)N/N=C/c1cccc(Br)c1	TDP1 cell noCPT inconclusive
Cn1ccc(C(=O)Nc2ccc3c(c2)OCCO3)n1	DT40 TDP1 CPT inconclusive, VP16 counter inconclusive, RORgamma inh 7.9µM
CC(=O)N1CC(O)CC1C(=O)O (stereo not drawn)	none (no result: TDP1 inh, TDP1 cell noCPT, DT40 TDP1 CPT)
O=C(CCNC(=O)c1ccccc1Cl)NN=Cc1ccccc1[N+](=O)[O-]	TDP1 cell noCPT inconclusive, DT40 TDP1 CPT inconclusive (no result: VP16 counter, RORgamma inh)
Cc1cccnc1NC(=O)C1COc2ccccc2O1 (stereo not drawn)	none
COC(=O)CS(=O)(=O)c1ccc2c(c1)CC(=O)N2	none
N#Cc1ccc(CN2CCN(C(=O)C3CC(=O)N(c4ccccc4F)C3)CC2)cc1 (stereo not drawn)	none (no result: VP16 counter, RORgamma inh)
CCN(CCCNC(=O)c1nn(-c2ccc(OC)cc2)c(=O)c2c1c1ccccc1n2C)c1cccc(C)c1	TDP1 cell noCPT inconclusive (no result: VP16 counter, RORgamma inh)
CCOC(=O)c1cc(-c2ccc(N3CCOCC3)cc2)nn1-c1ccc(F)cc1F	TDP1 cell noCPT inconclusive, DT40 TDP1 CPT inconclusive
O[C@@H](CNC[C@H](O)[C@H]1CCc2cc(F)ccc2O1)[C@@H]1CCc2cc(F)ccc2O1	TDP1 cell noCPT 4.2µM, DT40 TDP1 CPT 6.7µM (no result: TDP1 inh, VP16 counter, RORgamma inh)
COc1cccc(CNC(=O)Cn2ccc3cc(S(=O)(=O)N4CCC(C)CC4)ccc32)c1	TDP1 cell noCPT inconclusive, DT40 TDP1 CPT inconclusive
Cc1ccc(S(=O)(=O)/N=C(\N)c2ccc(Cl)cc2)cc1	TDP1 cell noCPT inconclusive (no result: TDP1 inh)
O=C(NCc1ccc(N2CCCC2=O)cc1)C1CCC(=O)N(Cc2ccccc2F)C1 (stereo not drawn)	none
CC(C)Nc1nc(Nc2ccc(F)cc2)c2sccc2n1	TDP1 cell noCPT inconclusive, DT40 TDP1 CPT 26µM (no result: TDP1 inh, VP16 counter, RORgamma inh)
O=C(Nc1nccs1)C1CCN(S(=O)(=O)c2ccc3c(c2)OCCCO3)CC1	none
CCOC(=O)c1c(C)n(C)c2ccc(OCC(O)CN3CCN(C)CC3)cc12 (stereo not drawn)	none
COCCN(Cc1cc2cccc(C)c2[nH]c1=O)C(=O)c1ccccc1	none
CC(NCc1ccc(-c2ccccc2)cc1)C(O)c1ccccc1 (stereo not drawn)	TDP1 cell noCPT 18µM, DT40 TDP1 CPT inconclusive, VP16 counter 2.8µM, RORgamma inh inconclusive
O=S(=O)(Nc1ccc(F)cc1Cl)c1ccc(-c2cnc(C3CC3)o2)cc1	TDP1 cell noCPT 0.73µM, DT40 TDP1 CPT 0.65µM, RORgamma inh inconclusive

Screening results deposited in PubChem by National Center for Advancing Translational Sciences (NCATS).
